WRN helicase inh = WRN helicase (human) inhibition; WRN helicase unwinding, fluorescent forked duplex, kinetic; Potency, µM (titrated, usually from 114 µM), without a hit: at the top dose activity change, negative = inhibition, actives largely listed as inhibitors; actives 0.46% (n = 360,000); further: on the % scale 0 is the no-effect control and ±100 the full control effect; nearly all actives have a fitted effect of over 55% in size
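Kinetic fluorescence helicase assay: unwinding of a quenched forked DNA duplex (100 nM final) with 2 mM ATP final raises red fluorescence (525/598 nm). Compounds sat 15 min at room temperature with 20 nM WRN beforehand.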
KAT2A inh = GCN5L2 (KAT2A) acetyltransferase inhibition; actives 0.21% (n = 390,000); AID 504327; Q92830; Potency, µM (highest dose often 58.9 µM), without a hit: at the highest dose activity change, negative = inhibition, actives largely listed as inhibitors; GCN5L2 HAT assay, ThioGlo1 CoA-SH fluorescence; further: on the % scale 0 is the no-effect control and ±100 the full control effect
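Enzyme at 20nM final was mixed with library compounds for 15 min at room temperature. Peptide H3(1-25) at 75uM, acetyl-CoA at 70uM and ThioGlo1 at 50uM were then added. Plates were read immediately and after 20 min (Ex340nm/Em540nm).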
APE1 inh = inhibitors of human APE1 endonuclease | P27695 | recombinant APE1, TAMRA/BHQ-2 abasic DNA cleavage fluorescence | Potency, µM (top dose mostly 65.8 µM), for the others: at the top dose activity change, negative = inhibition, usual class: inhibitors | actives 0.35% (n = 350,000);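 further: plate controls were vehicle for no effect and reference inhibitor for full effect; nearly all actives have a fitted effect of over 55% in size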
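0.75 nM APE1 + cpd, 15 min RT; start w/ 50 nM TAMRA/BHQ-2 THF-abasic dsDNA; kinetic fluor 525/598 nm ×3 reads @60 s; Δ(read3−read1); normalized to DMSO and NSC13755 control wells.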
BLM inh-1 = Bloom syndrome helicase (human) inhibition; recombinant BLM DNA unwinding, fluorescence dequenching; Potency, µM (doses to about 56.1 µM), for the others: at the top dose activity change, negative = inhibition, most hits filed as inhibitors; actives 0.2% (n = 350,000);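 further: plate controls were vehicle for no effect and no enzyme for full effect; nearly all actives have a fitted effect of over 35% in size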
RECQ1 inh = blocks DNA unwinding by human RECQ1 | actives 0.54% (n = 240,000) | RECQ1 DNA unwinding, red fluorescence kinetic read | AID 2549 | P46063 | Potency, µM (top dose mostly 57.3 µM), without a hit: at the top dose activity, negative = inhibition, actives largely listed as inhibitors;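 further: plate controls were vehicle for no effect and no enzyme for full effect; nearly all actives have a fitted effect of over 30% in size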
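50 nM RECQ1T1 preincubated 15 min with compound in Tris pH 8.0 buffer with MgCl2, DTT, Tween-20 and 2.5 ug/ml poly(dI-dC); started with 200 nM TAMRA/BHQ-2 forked duplex and 2 mM ATP. Unwinding read as fluorescence (525/598 nm), two reads 2 h apart.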
ERG Ets-DNA blk = blocks human ERG Ets domain binding to DNA; P11308; actives 0.028% (n = 370,000); Potency, µM (doses to about 76.9 µM), for inactives: at the highest dose FP activity, negative = inhibition, actives largely listed as inhibitors; fluorescence polarization, His-ERG Ets domain / labelled DNA; active means well fitted inhibition curve with a large enough effect in the polarisation, with a control signal flat; inconclusive means small, poorly fitted or top-dose-only effect, or effect the other way, or a change in a side signal; inactive means no such curve, though single readings can be large or run the other way; the % refers to the polarisation;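 further: polarization taken with two DNA probes labelled with fluorescein and Texas red; % of control where 0% means no effect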
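His-tagged ERG Ets domain (1 uM in the protein solution; 300mM KCl, 50mM Tris-HCl, 1mM EDTA, 1mM DTT, pH 7.5) received compound, then a probe mix of 5 nM fluorescein-DNA and 100nM Texas-615-DNA. Fluorescence polarization was read for both dyes.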
BLM inh-2 = BLM (human) helicase inhibition, confirmation; Potency, µM, inactives show max response, negative = inhibition, most hits filed as inhibitors; actives 40% (n = 220); shares compounds with BLM inh-1; BLM DNA unwinding, fluorescence quenching, biochemical;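 further: strand separation dequenches TAMRA so unwinding raises red fluorescence; series mostly up to about 69 µM; on the % scale 0 is the no-effect control and ±100 the full control effect; nearly all actives have a fitted effect of over 45% in size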
Numbers without * were called inactive; [ ] = dose if it differs, or a comment. Rows were chosen to be rich in hits. Some 0.88% of all compounds tested hit in one or more screens of this group. Unless noted, the call rests on the fitted dose curve; in most records, active means well fitted curve in the direction sought with a large enough effect; inconclusive means small, poorly fitted or top-dose-only effect, or another doubt; inactive means no such curve, though single readings can be large; an effect the other way counts as inactive or inconclusive. Potency means the concentration at half of the fitted maximal effect.

COc1ccc2nc3cccc(OC)c3nc2c1 was read as WRN helicase inh 0%[11.6 µM], KAT2A inh -16%, APE1 inh inconclusive, BLM inh-1 3.5µM*, RECQ1 inh 1%, ERG Ets-DNA blk 27% and BLM inh-2 10%.
`CCn1c(SCC(N)=O)nc2sc3c(c2c1=O)CCN(C)C3` gave WRN helicase inh 12%, KAT2A inh -4%, APE1 inh 5%, BLM inh-1 0.71µM*, RECQ1 inh 7%, ERG Ets-DNA blk 5% and BLM inh-2 10%.
Screening Oc1cccc(/C=N/Nc2ncnc3c2ncn3Cc2ccccc2)c1 returned WRN helicase inh -25%, KAT2A inh -6%, APE1 inh -1%, BLM inh-1 6%, RECQ1 inh -4% and ERG Ets-DNA blk -4%.
`Cc1cc(OCC(=O)Nc2cc(-c3nc4ncccc4o3)ccc2C)ccc1Cl` gave KAT2A inh -3%, BLM inh-1 28µM*, ERG Ets-DNA blk -1% and BLM inh-2 inconclusive.
For OC[C@H]1O[C@@H](O[C@H]2[C@H](O)[C@@H](O)[C@H](O)O[C@@H]2CO)[C@H](O)[C@@H](O)[C@@H]1O the results were APE1 inh -1%.
Screening N#C/C(=C\c1ccc(O)c(O)c1)C(=O)Nc1ccccc1 returned WRN helicase inh inconclusive, KAT2A inh -8%, APE1 inh inconclusive, BLM inh-1 -19%, RECQ1 inh -11% and ERG Ets-DNA blk 3%.
Nc1ccc2nc(-c3cc(Cl)c(N)c(Cl)c3)[nH]c2c1 was read as WRN helicase inh inconclusive, KAT2A inh -14%, APE1 inh 7%, BLM inh-1 14µM*, RECQ1 inh 2%, ERG Ets-DNA blk 1% and BLM inh-2 inconclusive.
Screening O=C(O)C1Cc2ccccc2CN1C(=O)COc1ccc(Cl)cc1Cl (centres undefined) returned WRN helicase inh -7%[11.6 µM], KAT2A inh -7%, APE1 inh inconclusive, BLM inh-1 -2%, RECQ1 inh inactive and ERG Ets-DNA blk 6%.
`CCCCC/C=C\C/C=C\CCCCCCCC(=O)O` gave KAT2A inh inconclusive, APE1 inh 10%, BLM inh-1 -12% and RECQ1 inh -3%.
For O=C(CNC(=O)/C=C/c1ccco1)N=Nc1c(O)[nH]c2ccccc12 the results were WRN helicase inh 0%, KAT2A inh -5%, APE1 inh 8.4µM*, BLM inh-1 20µM*, ERG Ets-DNA blk 18% and BLM inh-2 20µM*.
Oc1ccc(N=Cc2ccc(OCc3ccccc3)cc2)cc1 was read as WRN helicase inh -19%, KAT2A inh 0%, APE1 inh inconclusive, BLM inh-1 32µM*, RECQ1 inh inconclusive, ERG Ets-DNA blk 14µM* and BLM inh-2 -8%.
Screening CCCC(=O)OC[C@@H](OC(=O)CCC)[C@@H](OC(=O)CCC)[C@H](Cn1c2nc(=O)[nH]c(=O)c-2nc2cc(C)c(C)cc21)OC(=O)CCC returned KAT2A inh -28% and BLM inh-1 -4%.
Screening Oc1ccc(CN2CCC(Cc3ccccc3)CC2)c2cccnc12 returned WRN helicase inh 3%, KAT2A inh 1%, APE1 inh 5%, BLM inh-1 8.9µM*, RECQ1 inh -8%, ERG Ets-DNA blk 4% and BLM inh-2 18µM*.
For CN(C)c1cc(Cl)c2nonc2c1N the results were WRN helicase inh -2%[11.6 µM], KAT2A inh -29%, APE1 inh inconclusive, BLM inh-1 35µM*, RECQ1 inh 28µM*, ERG Ets-DNA blk 4% and BLM inh-2 inconclusive.

Bioassay records from PubChem.
